# Source: PubChem BioAssay
# A number with no mark means an inactive call.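 How the source made its calls: active means GFP response above 150% of the DMSO level; inconclusive means fewer than 70 events counted for a yeast strain; inactive means the rest.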
# Assay: AGP1-GFP expression modulators, hit retest, confirmation, cell-based, flow cytometry, S. cerevisiae, cherry picks (AID 2273);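 further: median GFP channel fluorescence over the whole cell population gate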
# Details: S. cerevisiae AGP1-GFP strain, 3 h, at 10 µM
structure (smiles),measurement,value
CCN(CC)c1ccc2cc(-c3nc(-c4ccc(OC)cc4)cs3)c(=O)oc2c1,"GFP response, % of DMSO",108%
